# Reference: PMC5540273 (PLoS ONE, 2017)
# How the values were obtained:
# Settings in all cases: concentration: 1 μM, replicates: in singlicate; n = 1
# [1] = tested on: TSSK1B
# [2] = tested on: TSSK3
# [3] = tested on: TTK
# [4] = tested on: TXK
# [5] = tested on: TYK2(JH1domain-catalytic)
# [6] = tested on: TYK2(JH2domain-pseudokinase)
# [7] = tested on: TYRO3
# [8] = tested on: ULK1
# [9] = tested on: ULK2
# [10] = tested on: ULK3
# [11] = tested on: T1, VEGFR2
# T1 construct: gene KDR
# [12] = tested on: T2, VPS34
# T2 construct: gene PIK3C3
# [13] = tested on: VRK2
# [14] = tested on: WEE1
# [15] = tested on: WEE2
# [16] = tested on: WNK1
# [17] = tested on: WNK2
# [18] = tested on: WNK3
# [19] = tested on: WNK4
# [20] = tested on: T3, YANK1
# T3 construct: gene STK32A
# 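Further: KINOMEscan kinase panel screen.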
SMILES,%Inh [1] [%],%Inh [2] [%],%Inh [3] [%],%Inh [4] [%],%Inh [5] [%],%Inh [6] [%],%Inh [7] [%],%Inh [8] [%],%Inh [9] [%],%Inh [10] [%],%Inh [11] [%],%Inh [12] [%],%Inh [13] [%],%Inh [14] [%],%Inh [15] [%],%Inh [16] [%],%Inh [17] [%],%Inh [18] [%],%Inh [19] [%],%Inh [20] [%]
FC(F)(F)c1ccccc1-c1cc(-c2c[nH]nc2-c2ccccn2)ccn1 [GW679396],1,4,0,0,0,0,13,0,0,0,1,0,0,4,5,0,0,13,11,3
COc1cccc(C2=C(Nc3cc(Cl)c(O)c(Cl)c3)C(=O)NC2=O)c1 [SB-390767],0,16,7,15,28,39,29,32,0,13,0,0,20,0,0,20,0,16,17,0
Cc1ccc(NC(=O)Nc2ccccc2F)cc1-c1ccc(C(=O)Nc2ccncc2)cc1 [GSK1398477],3,11,22,8,0,0,9,8,0,0,0,11,0,26,12,2,0,0,0,5
COc1ccc(Nc2nccc(NCCNC(=O)Nc3cc(C)ccc3C)n2)cc1 [GSK1379899],0,7,0,15,17,0,0,28,0,0,2,4,0,0,0,0,10,0,0,0
Cc1cccc2c(-c3ccncn3)c(-c3ccc(F)cc3)nn12 [GW515532],16,0,14,12,30,24,0,19,0,10,5,30,0,0,0,16,0,22,0,26
Cc1ccc(NC(=O)Nc2ccc(Cl)cc2)cc1-c1ccc(C(=O)Nc2ccncc2)cc1 [GSK1398472],0,11,0,47,62,13,4,8,0,0,9,0,0,16,5,7,0,13,23,1
Cc1ccc(NC(=O)Nc2ccc(Cl)c(C(F)(F)F)c2)cc1-c1ccc(C(=O)Nc2ccncc2)cc1 [GSK1398470],0,9,32,0,0,0,0,44,0,51,0,0,8,3,10,0,8,0,0,60
COc1cc2ncnc(Nc3cccc(Br)c3)c2cc1OC.Cl [GI230329],0,16,0,4,,23,3,9,0,17,0,41,24,2,6,0,0,41,16,56
Cc1ccccc1-c1cc(-c2c[nH]nc2-c2ccccn2)ccn1 [GW680061],1,15,6,0,0,18,35,0,0,13,0,0,0,8,0,14,14,24,31,0
Cc1c(Cn2c3ccccc3n3c(=O)cc(N4CCOCC4)nc23)cccc1C(F)(F)F [GSK2306394],3,0,27,0,26,0,0,21,0,7,0,80,0,0,3,2,23,0,0,0
CCn1c(-c2c(N)noc2C)nc2cnccc21 [SB-737856],19,3,0,31,0,21,12,18,7,16,0,0,0,18,11,20,0,17,78,9
COC(=O)C(NC(=O)NC1CCN(c2ccnc(Nc3ccc(F)cc3)n2)C1)c1ccccc1 (stereo not shown) [GSK1379712],14,23,3,0,13,22,0,0,3,4,14,0,24,9,0,22,28,36,25,0
O=C(Nc1n[nH]c2nc(-c3cccs3)c(Br)cc12)C1CC1 [SB-735297],0,0,0,22,9,0,12,0,6,3,0,6,0,0,0,0,0,0,29,0
CC(=O)c1c(C)c2cnc(Nc3ccn(C)n3)nc2n(C2CCCC2)c1=O,16,0,52,0,0,0,0,0,6,0,0,3,28,0,0,0,0,0,0,0
Nc1nccc(-c2c(-c3ccc(F)cc3)ncn2C2CCN(Cc3ccccc3)CC2)n1 [SB-219980],0,0,0,0,7,49,15,31,0,22,1,0,0,0,0,7,12,0,0,28
O=C(Nc1n[nH]c2cc(-c3ccsc3)ccc12)C1CC1 [SB-732932],13,27,35,5,9,0,14,21,6,32,13,27,0,0,13,18,34,18,9,0
